Measurements reported in PubChem BioAssay (Tox21).
A number with no mark means an inactive call. Records with an inconclusive call do not appear. A call without a number means that no potency is given here. Active and inactive are the calls of the source. Unless noted, the call rests on the fitted dose curve; in most records, active means well fitted curve in the direction sought with a large enough effect in the repeat runs; inconclusive means weak or mixed curves; inactive means no such curve, though single readings can be large; an effect the other way counts as inactive or inconclusive.

Assays:
[1] = qHTS assay to identify small molecule agonists of the estrogen related receptor (ERR) signaling pathway from Tox21 library (AID 1224849; calls by dose curve; further: nearly all actives have a fitted effect of over 15% in size); conditions: ERR reporter cell line, ONE-Glo luciferase, 18 h; at 92.4 µM (top of the series) unless noted
Method in brief: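 ERR reporter cells (NTP line) pre-incubated 6 hours at 37 C, then exposed to compounds for 18 hours at 37 C. ONE-Glo luciferase luminescence was read after 30 minutes at room temperature.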

[2] = A CellTox Green Cytotoxicity Assay to monitor cytotoxicity in HEK293 cells - 0 hour (AID 1224869); further: nearly all actives have a fitted effect of over 50% in size
Method in brief: (§1)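 HEK293 cells, 600/well, were preincubated 5 hours and then exposed to compounds at 37 C for up to 40 hours. A cell-impermeant cyanine dye staining dead-cell DNA was read by fluorescence at 0, 8, 16, 24, 32 and 40 h time points.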

[3] = qHTS RealTime-Glo MT Cell Viability Assay in HEK293 cells - 16 hour (AID 1224872); further: nearly all actives have a fitted effect of over 50% in size; further: potency means the concentration at half of the fitted maximal effect
Method in brief: (§2)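 Quantitative high-throughput screen of the Tox21 10K library in HEK293: cells and RealTime-Glo reagents plated together, compound added at 5 h, luminescence monitored through 40 h at 37 C.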

[4] = qHTS RealTime-Glo MT Cell Viability Assay in HEK293 cells - 40 hour (AID 1224874); conditions: RealTime-Glo luminescence; max response: hits give low values; further: nearly all actives have a fitted effect of over 50% in size; further: potency means the concentration at half of the fitted maximal effect
Method in brief: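 600 cells/well were plated with the nonlytic NanoLuc/prosubstrate reagent, pre-incubated 5 h, then given 23 nL of compound in DMSO. Incubation at 37 C for 40 h, with luminescence from viable-cell-reduced substrate read repeatedly from 0 h.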

[5] = qHTS RealTime-Glo MT Cell Viability Assay in HEK293 cells - 32 hour (AID 1224868); further: nearly all actives have a fitted effect of over 50% in size; further: potency means the concentration at half of the fitted maximal effect
Method in brief: as §2

[6] = qHTS RealTime-Glo MT Cell Viability Assay in HepG2 cells - 40 hour (AID 1224870); further: nearly all actives have a fitted effect of over 50% in size; further: potency means the concentration at half of the fitted maximal effect
Method in brief: (§3)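 HepG2 cells (600/well) mixed with RealTime-Glo MT reagent, settled 5 h at 37 C/5% CO2 before compound addition. Nonlytic NanoLuc luminescence from viable-cell prosubstrate reduction read repeatedly during 40 h treatment at 37 C.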

[7] = qHTS RealTime-Glo MT Cell Viability Assay in HepG2 cells - 8 hour (AID 1224873); further: nearly all actives have a fitted effect of over 55% in size; further: potency means the concentration at half of the fitted maximal effect
Method in brief: as §3

[8] = A CellTox Green Cytotoxicity Assay to monitor cytotoxicity in HEK293 cells - 24 hour (AID 1224875); further: nearly all actives have a fitted effect of over 45% in size; further: potency means the concentration at half of the fitted maximal effect
Method in brief: as §1

[9] = qHTS RealTime-Glo MT Cell Viability Assay in HepG2 cells - 24 hour (AID 1224867); further: nearly all actives have a fitted effect of over 50% in size; further: potency means the concentration at half of the fitted maximal effect
Method in brief: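 Compound treatment began 5 h after plating HepG2 cells (600/well) with NanoLuc luciferase and prosubstrate. Plates stayed at 37 C for 40 h; luminescence was captured at six time points, 0 h through 40 h.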

[10] = A CellTox Green Cytotoxicity Assay to monitor cytotoxicity in HEK293 cells - 40 hour (AID 1224871); further: nearly all actives have a fitted effect of over 45% in size; further: potency means the concentration at half of the fitted maximal effect
Method in brief: as §1

| Structure (SMILES) | activity change, positive = activation [1] | Potency [2] | Potency [3] | Potency [4] | Potency [5] | Potency [6] | Potency [7] | max response [4] [%] | Potency [8] | Potency [9] | Potency [10] |
| --- | --- | --- | --- | --- | --- | --- | --- | --- | --- | --- | --- |
| CCCCCCCCCCCCCCCCCCNC(=O)OC1CCN(C(=O)OC[C@H](COC(=O)N(Cc2cccc[n+]2CC)C(=O)c2ccccc2OC)OC)CC1 | -55.2% [at 42.5 µM] | inactive | 21.3 µM (active) | 9.52 µM (active) |  |  |  |  |  |  |  |
| Clc1ccc2c(Cl)ccnc2c1 | 1.29% | inactive | inactive |  | inactive | inactive | inactive | -6.98 | inactive |  |  |
| CSc1nnc(C(C)(C)C)c(=O)[nH]1 |  | inactive | inactive |  | inactive | inactive | inactive | 1.65 | inactive | inactive | inactive |
| Nc1ccc2c(S(=O)(=O)O)cccc2c1S(=O)(=O)O | -1.51% [at 42.5 µM] | inactive |  |  |  | inactive | inactive | 5.38 | inactive |  | inactive |
| [Cl][Eu]([Cl])[Cl] |  | inactive | inactive |  | inactive | inactive | inactive | -1.1 | inactive | inactive | inactive |
| CC(=O)Nc1ccc(N=Nc2cc(C)ccc2O)cc1 | 169% (active) | inactive |  |  | inactive | inactive | inactive | -19.1 | inactive |  | inactive |
| CCCCCN=C(N)N/N=C/c1c[nH]c2ccc(OC)cc12 | -70.2% [at 42.5 µM] | inactive |  | 4.25 µM (active) | 4.25 µM (active) | 5.35 µM (active) | 10.7 µM (active) |  | 6.74 µM (active) |  | 6.74 µM (active) |
| CCOC=C(C(=O)OCC)C(=O)OCC |  | inactive | inactive |  | inactive | inactive | inactive | -0.307 | inactive | inactive | inactive |
| Oc1cccc2c(O)cccc12 | -6.39% | inactive |  |  |  | inactive | inactive | 3.51 | inactive |  | inactive |
| Cc1ccc2sc3cccc(C)c3c2c1 |  | inactive | inactive |  | inactive | inactive | inactive | 12.7 | inactive | inactive | inactive |
| CCCCCCCCCC[N+](C)(CCCCCCCCCC)CCC[Si](OC)(OC)OC |  | inactive | 27.5 µM (active) | 27.5 µM (active) | 27.5 µM (active) | 43.6 µM (active) | 49 µM (active) |  | 38.9 µM (active) | 43.6 µM (active) | 43.6 µM (active) |
